Reference: the supplement of paper PMC9334596
Values joined by “and” are separate entries in the source; they are usually repeats but may differ in a detail not shown here. Equal entries are not always repeated. The full ranking holds about 5,300 compounds; the median of “PER2::LUC luminescence relative to vehicle control” is about 0.96, and the highest 2% start at about 1.3. Many of the other results were omitted from the sample, so the highest values are more common in it than they were.

Test system: mPer2Luc MEF
Experiment: PER2::LUC luminescence relative to vehicle control (fold of vehicle); higher = higher PER2::LUC reporter signal
Details: 10 µM
In short: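 Mouse embryonic fibroblasts carrying the mPer2Luc reporter were seeded at ~3000 cells per well in 384-well plates, 48 h before compounds from commercial libraries were added at 10 μM. Cells were grown in DMEM with 10% FBS at 37 °C and 5% CO2. Luminescence was read with the ONE-Glo luciferase assay system 24 h and 30 h after treatment, followed by an alamarBlue viability assay. The value is PER2::LUC luminescence as fold of vehicle control.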

SMILES	PER2::LUC luminescence (time after treatment 24 h)	PER2::LUC luminescence (time after treatment 30 h)
O=c1c(O)c(-c2ccccc2)oc2cc(O)cc(O)c12	1.24	1.34
O=C(O)c1ccccc1Nc1ccccc1	1.02	0.974
COc1ccc2[nH]cc(CCNC(=O)C3CC3)c2c1	0.901	0.938
COc1ccc2c(c1)OC/C(=C\c1ccc(OC)c(O)c1)C2=O	0.879	0.794
O=C(O[C@H]1[C@H](Oc2ccccc2COC(=O)C2(O)C=CCCC2=O)O[C@H](CO)[C@@H](O)[C@@H]1O)c1ccccc1 (some centres not stated)	0.824	0.676
CC1=C(/C=C/C(C)=C/C=C/C(C)=C/C(=O)O)C(C)(C)CCC1O (configuration not stated)	0.928	1.06
CC1(C)CCC(C)(C)c2cc(NC(=O)c3ccc(C(=O)O)cc3)ccc21	1.77	1.63
O=C(NCc1cccs1)c1cc2nc(-c3ccco3)cc(C(F)(F)Cl)n2n1	1.03	1.11
COc1ccc(C[C@H]2c3cc(OC)c(OC)cc3CC[N+]2(C)C)cc1OC	0.944	0.889
C#CCN(C)Cc1ccccc1	0.93 and 0.871	0.955 and 0.95
COc1ccc(CNC(=O)c2sc3nc(C)cc(C)c3c2N)cc1	0.953	0.979
CC1(C)S[C@@H]2[C@H](NC(=O)COc3ccccc3)C(=O)N2[C@H]1C(=O)O	1.09	1.56
Clc1ccc(COC(Cn2ccnc2)c2ccc(Cl)cc2Cl)c(Cl)c1 (configuration not stated)	1.04 and 0.591	1.29 and 1.01
CN(Cc1ccccc1)c1ccc2cc(C(=O)O)c(=O)oc2c1	1.06	0.948
CCCCOC(=O)c1ccc(O)cc1	1.63 and 1.43	1.61 and 1.57
O=C(O)[C@H]1O[C@@H](Oc2cc3oc(-c4ccccc4)cc(=O)c3c(O)c2O)[C@H](O)[C@@H](O)[C@@H]1O	1.22	1.34
Cc1nc2ccccc2n1Cc1ccc(Cl)cc1	0.361	0.307
Nc1ncnc2c1c(-c1ccc(Oc3ccccc3)cc1)nn2[C@@H]1CCCNC1	0.544	0.62
CCCCNc1cc(C(=O)O)cc(S(N)(=O)=O)c1Oc1ccccc1	1.21	1.86
CC12CCc3occc3C1CCC13CC(=O)C(CCC12)C3 (configuration not stated)	0.996	0.94
O=c1c(N=Nc2ccc(CS(=O)(=O)O)cc2)c(-c2ccc(C[N+](=O)[O-])cc2)[nH]n1-c1ccccc1	1.09	1.08

SMILES	PER2::LUC luminescence (time after treatment 24 h)	PER2::LUC luminescence (time after treatment 30 h)
Cc1ccc(NC(=O)Nc2cc(-c3ccccc3-c3nn[nH]n3)ccc2N(CC(C)C)CC(C)C)cc1	0.966	0.93
O=C1c2ccccc2C(=O)C1c1ccccc1	1.05 and 0.913	1 and 0.991
COc1cccc(/C=N/N(C(=O)C(F)(F)F)c2ccc(C)cc2C)c1	0.818	0.768
CCOC(=O)CCCCCCCCCCCN(C)C(=O)CO[C@H](C)[C@@H](C)OCC(=O)N(C)CCCCCCCCCCCC(=O)OCC	1.2	1.08
COc1cc2ccc(=O)oc2cc1O	1.02	1.04
CN(C)CC1CCC2=C(C1=O)C(c1ccc(Cl)c(Cl)c1)C1=C(CCC(CN(C)C)C1=O)O2 (configuration not stated)	1.15	1.08
O=C(O)c1cc(N(Cc2ccccc2O)Cc2cc(O)ccc2O)ccc1O	1.05	1.03
Cn1c([N+](=O)[O-])cnc1COC(N)=O	1.15	1.27
S=C(Nc1ccccc1)Nc1nccs1	1.46	1.58
COc1cccc(NC(=O)/C=C/c2ccc(Cl)cc2)c1	1.39	1
CON(Cc1ccc(F)cc1)C(=O)/C=C(\O)C(=O)O	0.942	0.968
OCC1OC(n2cnc3c(NC4CCCCC4)ncnc32)C(O)C1O (configuration not stated)	0.986	1.02
CC(=O)Oc1ccccc1C(=O)Nc1ncc([N+](=O)[O-])s1	0.826	1.16
CC(C)(O)c1ccccc1Cc1ccccc1	0.709	1.18
OC[C@H]1O[C@@H](O[C@H]2[C@H](O)[C@@H](O)C(O)O[C@@H]2CO)[C@H](O)[C@@H](O)[C@H]1O (some centres not stated)	1.03	1.06
OCc1ccc(-c2ccc(-c3ccc(CO)s3)o2)s1	1.48	1.62
Oc1cc(O)cc(/C=C/c2ccc(O)c(O)c2)c1	1.15	1.09
C[C@@]1(F)[C@H](O)[C@@H](CO)O[C@H]1n1ccc(=O)[nH]c1=O	0.965	0.937
COc1cc(-c2nc3ccccc3s2)ccc1O	1.37	1.5
Cc1ncc([N+](=O)[O-])n1C	1.13	0.998
COc1ccc(C(=O)/C=C/c2ccccc2)cc1	1.25	1.28

SMILES	PER2::LUC luminescence (time after treatment 24 h)	PER2::LUC luminescence (time after treatment 30 h)
O=c1c(O)c(-c2ccc(O)cc2)oc2cc(O)cc(O)c12	1.01	0.989
CC1=C([C@@H]2C=C3[C@@H](CC[C@]4(C)[C@@H]([C@H](C)CCCC(C)C)CC[C@@H]34)n3c(=O)n(-c4ccccc4)c(=O)n32)C[C@@H](O)C[C@@H]1O	0.94	0.899
COc1ccc2nc(/C=C/c3cccc([N+](=O)[O-])c3)n(-c3ccc(C(=O)O)cc3)c(=O)c2c1	1.05	1.01
COc1ccc(S(=O)(=O)Nc2ccccc2CN(C)C/C=C/c2ccc(Cl)cc2)cc1	1.02 and 0.909	0.939 and 0.913
CC(=O)OC[C@@]1(O)C[C@@]23CC[C@@H]4c5ccoc5CC[C@@]4(C)[C@@H]2CC[C@@H]1C3	1.05	1.06
COc1cc(N(C)CCN(C)C)c(N)cc1Nc1nccc(-c2cn(C)c3ccccc23)n1	0.57	0.54
CC(C)C1=CC2=CC[C@@H]3[C@](C)(CCC[C@@]3(C)C(=O)O)[C@H]2CC1	1.34	1.15
Nc1ccc(/N=N/c2ccccc2)c(N)n1	1.76	1.7
O=C1Nc2nc(-c3c(O)cccc3OCC3CC3)cc([C@@H]3CCCNC3)c2CO1	0.574	0.66
N[C@H](CC(=O)O)C(=O)O	1.09	1.08
CNc1ccccc1C(=O)N1CCc2c([nH]c3ccccc23)C1=O	1.56	1.79
O=C(O)/C(=C\c1c(C(=O)O)[nH]c2cc(Cl)cc(Cl)c12)c1ccccc1	1.4	1.34
CCOc1ccccc1C(N)=O	1.03 and 0.951	0.986 and 0.793
CC(=O)OC1CCC2(C)C(=CCC3C2CCC2(C)C(C(C)CCCC(C)C)CCC32)C1 (configuration not stated)	1.04	0.938
COc1ccc([C@@H](C)C(=O)c2ccc(O)cc2O)cc1	1.1	1.08
N/C(=N\C(=O)c1nc(Cl)c(N)nc1N)NCc1ccccc1	1.08	0.986
CC(C)CCC[C@@H](C)[C@H]1CC[C@H]2[C@@H]3CC=C4C[C@@H](O)CC[C@]4(C)[C@H]3CC[C@]12C	0.926	0.923
CC1(C)O[C@@H]2C[C@H]3[C@@H]4C[C@H](F)C5=CC(=O)C=C[C@]5(C)[C@@]4(F)[C@@H](O)C[C@]3(C)[C@]2(C(=O)CO)O1	0.902	1.15
CC1=CC[C@@]2(C)CC[C@@](O)(C(C)C)[C@@H]2[C@@H](OC(=O)c2ccc(O)cc2)C1	1.08	1.15
CC(C)NCC(O)COc1ccc(CC(N)=O)cc1 (configuration not stated)	1.26	1.06
CC1=C(/C=C/C(C)=C/C=C/C(C)=C/C(=O)Nc2ccc(O)cc2)C(C)(C)CCC1	0.452 and 1.09	0.603 and 1.06

SMILES	PER2::LUC luminescence (time after treatment 24 h)	PER2::LUC luminescence (time after treatment 30 h)
O=C(c1ccc2c(c1)OCO2)N1CCCCC1	1	0.843
C[C@H]1CC[C@@H](C(C)(C)O)CC2=C1CC[C@@H]2C	1.46	1.05
C[C@@H]1O[C@@H](O[C@@H]2[C@@H](O)[C@H](O)[C@@H](CO)O[C@H]2c2c(O)cc(O)c3c(=O)cc(-c4ccc(O)cc4)oc23)[C@H](O)[C@H](O)[C@H]1O	1.04	0.979
O=C(O)c1ccc(S(=O)(=O)N(Cl)Cl)cc1	0.921	1.67
CC(=O)OC[C@@]1(O)C[C@@]23CC[C@@H]4c5ccoc5C=C[C@@]4(C)[C@@H]2CC[C@@H]1C3	1.02	0.958
O=C(/C=C/c1ccc(O)cc1)CC(=O)/C=C/c1ccc(O)cc1	1.1	1.07
CC(=O)O[C@H]1CC[C@]2(C)C3CC[C@@]4(C)[C@H](C5CC(C6OC6(C)C)OC5O)CC[C@]4(C)C3=CC[C@H]2C1(C)C (some centres not stated)	1.14	1.08
CC1(C)CC(NC(=O)C(=O)Nc2ccc(Cl)cc2)CC(C)(C)N1	0.958	1
Cn1nnc(-c2ccc(-c3ccc(N4C[C@H](CO)OC4=O)cc3F)cn2)n1	1.39 and 1.4	1.56 and 1.53
CC[C@H]1OC(=O)C[C@@H](O)[C@H](C)[C@@H](O[C@@H]2O[C@H](C)[C@@H](O)[C@H](N(C)C)[C@H]2O)[C@@H](CCN2CCCCC2)C[C@@H](C)C(=O)/C=C/C(C)=C/[C@@H]1CN1CCCCC1	0.885	0.882
O=C(Nc1cccc(C(F)(F)F)c1)Nc1cc(Cl)ccc1C(=O)O	1.07	1
COc1ccc2[nH]c([S+]([O-])Cc3ncc(C)c(OC)c3C)nc2n1 (configuration not stated)	0.776	1.01
COc1cccc(-c2cc(=O)c3cc(OC)ccc3o2)c1	1.22	1.49
COc1cccc(OC)c1C(=O)N[C@@H]1C(=O)N2[C@@H]1SC(C)(C)[C@@H]2C(=O)O	0.867	0.823
COc1cc(C(=O)O[C@H]2C[C@@H]3CC[C@]2(C)C3(C)C)ccc1O	1.15	1.19
CCCCNc1ccc(C(=O)OCCOCCOCCOCCOCCOCCOCCOCCOCCOC)cc1	1.07	0.94
CC(=O)Nc1ccc(C(=O)O)cc1	1.03	0.901
COC(=O)CNC(=O)C(=O)OC	0.922	0.99
